Rows were chosen to be rich in hits. Some 5.1% of all compounds tested hit in one or more screens of this group.
Tau fibril FP – blocks human tau fibril formation measured by polarization | P10636 | K18 P301L tau heparin fibrillization, Alexa594 FP, 6 h | Potency, µM (highest dose often 57.7 µM), actives largely listed as inhibitors | 280,000 compounds, 0.39% hits; further: nearly all actives have a fitted effect of over 55% in size
Target sequence (P10636 561-689 P618L limits assumed): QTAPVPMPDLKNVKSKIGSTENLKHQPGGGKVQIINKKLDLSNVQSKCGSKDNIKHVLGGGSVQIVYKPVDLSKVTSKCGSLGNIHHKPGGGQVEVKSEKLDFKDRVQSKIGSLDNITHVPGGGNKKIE
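Heparin (20 uM) drove fibril formation of recombinant tau K18 P301L, 15 uM unlabeled with 0.24 uM Alexa 594 label, for 6 hr at 37 C in 100 mM sodium acetate pH 7. Fluorescence polarization (555/632 nm) read 1 hr after 30 uM ThT.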
NPSR antag – antagonists of human neuropeptide S receptor cAMP signaling. AID 1461. 220,000 compounds, 1% hits. CHO-NPSR cells, cAMP TR-FRET, antagonist mode. Potency, µM (top dose mostly 38.3 µM), usual class: inhibitors; further: nearly all actives have a fitted effect of over 50% in size
KDM4E inh – inhibitors of human JMJD2E histone demethylase. 230,000 compounds, 1.6% hits. B2RXH2. JMJD2E catalytic domain, FDH-coupled NADH fluorescence (FDH is formaldehyde dehydrogenase). Potency, µM (series often up to 57.1 µM), usual class: inhibitors; active means well fitted inhibition curve with a large enough effect, not every such curve was filed as active; inconclusive means small, poorly fitted or top-dose-only effect, or another doubt; inactive means no such curve, though single readings can be large or run the other way; further: nearly all actives have a fitted effect of over 50% in size
Target sequence (B2RXH2 1-337 limits assumed): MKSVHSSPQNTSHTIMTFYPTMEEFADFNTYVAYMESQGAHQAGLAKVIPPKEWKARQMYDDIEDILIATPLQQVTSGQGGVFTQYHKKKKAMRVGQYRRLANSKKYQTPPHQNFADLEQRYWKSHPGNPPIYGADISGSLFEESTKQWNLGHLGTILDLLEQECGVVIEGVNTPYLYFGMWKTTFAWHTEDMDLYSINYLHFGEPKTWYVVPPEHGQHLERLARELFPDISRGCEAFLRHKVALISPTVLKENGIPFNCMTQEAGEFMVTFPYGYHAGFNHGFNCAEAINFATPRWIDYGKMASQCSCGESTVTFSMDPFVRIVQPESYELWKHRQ
Tau ThT inhib – tau fibrillization inhibition (ThT binding); Potency, µM (top dose mostly 57.4 µM), actives largely listed as inhibitors; recombinant tau K18 P301L, heparin-induced fibrillization, ThT fluorescence; 270,000 compounds, 2.1% hits; P10636; AID 1460; further: nearly all actives have a fitted effect of over 55% in size
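Recombinant human tau K18 fragment […] carrying P301L, 15 uM unlabeled plus 0.24 uM Alexa 594-labeled, was fibrillized with 20 uM heparin in 100 mM sodium acetate pH 7 for 6 hr at 37 C; 30 uM ThT fluorescence read after 1 hr.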
PNC inhibitor – inhibitors of perinucleolar compartment assembly. PC3M PTB-GFP, PNC prevalence imaging, 16 h; stronger effect = lower value. activity change (PNC), negative = inhibition, % at 10 µM. 140,000 compounds, 3.1% hits;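 active means readout at or below -70, meaning at least 70% loss of cells showing the perinucleolar compartment, a nuclear body marking cancer cells; inconclusive means readout between -30 and a set limit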
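Read-out is percentage of cells bearing a perinucleolar compartment, from automated 20x imaging of fixed, Hoechst-stained PC3M PTB-GFP cells. Cells were seeded 4 h, then exposed 16 h to compound (23 nl of library stock) in duplicate plates.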
Tau fluor cs – counter-screen for tau fibril formation inhibitors. 280,000 compounds, 0.93% hits. tau K18 P301L (four-repeat tau fragment) Alexa594 fluorescence, heparin fibrillization. Potency, µM (doses to about 57.7 µM); further: nearly all actives have a fitted effect of over 55% in size
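Human K18 P301L tau (15 uM unlabeled plus 0.24 uM Alexa 594-labeled, final) in 100 mM sodium acetate pH 7 was mixed with compound and 20 uM heparin and incubated 6 hr at 37 C.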
Hits are given with their value; i = inactive; ? = inconclusive; nt = no result shown; [ ] = remark or other dose. Unless noted, the call rests on the fitted dose curve; in most records, active means well fitted curve in the direction sought with a large enough effect; inconclusive means small, poorly fitted or top-dose-only effect, or another doubt; inactive means no such curve, though single readings can be large; an effect the other way counts as inactive or inconclusive.

SMILES | Tau fibril FP | NPSR antag | KDM4E inh | Tau ThT inhib | PNC inhibitor | Tau fluor cs
O=C(CCCN1C(=O)/C(=C\c2cccs2)SC1=S)Nc1ccc(C(=O)O)cc1 | i | i | i | ? | nt | i
CCc1cc(C(c2ccc(F)cc2)N2CCOCC2)c(NC(=O)c2ccccc2)s1 (centres undefined) | i | ? | i | 32µM | i | ?
CCCn1c2ccccc2c2cnn(CC(=O)NCCc3ccc(OCC)cc3)c(=O)c21 | i | nt | nt | i | nt | i
COc1ccc(-c2ccc3c(N)c(C(=O)NC(C)C)sc3n2)cc1OC | ? | i | ? | 10µM | nt | 18µM[quencher]
O=C(Nc1nc2n(n1)C(c1ccccc1)C=C(c1ccccc1)N2)c1ccc(Cl)c([N+](=O)[O-])c1 (centres undefined) | i | nt | nt | i | nt | i
Fc1ccc(-c2cc(C(F)(F)F)nc(NCc3ccccc3)n2)cc1 | i | nt | nt | i | nt | i
COc1ccc(-c2nc(SCC(=O)NC3CCCC3)c(-c3ccc(F)cc3)[nH]2)cc1OC | ? | nt | nt | ? | nt | 13µM[quencher]
COc1cc(/C=N\Nc2nc3ccccc3[nH]2)cc(OC)c1OC | i | i | i | ? | i | i
CCOc1ccc(CNS(=O)(=O)c2cc3c(cc2C)NC(=O)CO3)cc1OC | i | nt | nt | i | nt | i
CCCC(=O)Nc1sc2c(c1C(=O)OC)C(C(=O)OC)CC2 (centres undefined) | ? | i | ? | i | ? | i
CCCN1C(=O)S/C(=C\c2ccc(N3CCOCC3)o2)C1=O | i | i | ? | 18µM | nt | i
Oc1c(CN2CCc3ccccc3C2)cc(Cl)c2cccnc12 | i | 6.31µM | 22.4µM | ? | ? | i
Nc1ncnc2c1ncn2[C@@H]1O[C@H](C(=O)NC2CC2)[C@@H](O)[C@H]1O | i | nt | nt | i | nt | i
O=C1Nc2ccc(Br)cc2C1(O)Cc1ccccn1 (centres undefined) | i | i | i | i | -114 | i
CCOc1ccc(NC(=O)Nc2ccc3snnc3c2)cc1 | ? | nt | nt | i | nt | 5.01µM[quencher]
O=[N+]([O-])c1ccc(N/N=C2\CC3CC=CC23)cc1 (centres undefined) | i | i | i | 14µM | nt | ?
CCOc1ccc(CNC(=O)C2CCN(C(=O)N3CC(CC)Oc4ccccc43)CC2)cc1 (centres undefined) | i | nt | nt | i | nt | ?
Brc1cccc(-c2n[nH]c(-c3ccccc3)n2)c1 | ? | i | i | i | i | i
CCOc1ccccc1NS(=O)(=O)c1ccc(N2CCCCS2(=O)=O)cc1 | i | nt | nt | i | nt | i
Cc1ccc(NS(=O)(=O)c2cc(NC(=O)c3ccc4c(c3)NC(=O)CS4)ccc2Cl)c(C)c1 | 25µM | i | ? | i | nt | ?
COC(=O)Cc1[nH]nc2c1C(c1c[nH]c3ccccc13)C(C#N)=C(N)O2 (centres undefined) | i | i[7.67 µM] | ? | 25µM | ? | ?
O=C1CSC(c2ccc(Cl)cc2)N1C1CCCCC1 (centres undefined) | i | ? | i | i | i | i
CCN(CC)C(=O)CSc1nc2c(sc(=S)n2CC)c(=O)n1-c1ccccc1 | i | i | i | i | ? | i
COc1ccc(N/N=C(\C#N)C(N)=O)cc1 | i | i | i | ? | ? | i
N#CC1=C2SCN(C3CCCCC3)CN2C(=O)CC1c1ccc(F)cc1 (centres undefined) | ? | nt | nt | 28µM | nt | i
SMILES | Tau fibril FP | NPSR antag | KDM4E inh | Tau ThT inhib | PNC inhibitor | Tau fluor cs
O=C(Nc1ccc(C(F)(F)F)cc1)c1cc(S(=O)(=O)NC2CCCCCC2)ccc1F | ? | nt | nt | i | nt | i
COCCN(C(=O)CNC(=O)c1cccs1)C(C(=O)NC1CCCC1)c1cccs1 (centres undefined) | i | i | i | i | i | i
CS(=O)(=O)c1ncc(N(Cc2ccco2)Cc2cccs2)c(C(=O)Nc2ccccc2F)n1 | i | nt | nt | i | nt | i
COc1cccc(CNC(=O)c2cc3c(=O)oc4ccc(C)cc4c3s2)c1 | i | nt | nt | i | nt | i
CCn1c(C)nc2cc(C(=O)N/N=C(\C)c3ccc(OC)cc3O)ccc21 | i | i | 12.6µM | ? | nt | i
O=C1c2ccccc2C(=O)c2c1ccc(O)c2O | i | nt | 14.1µM | 8.91µM | nt | ?
Cc1ccc(S(=O)(=O)N2CCCCC2)cc1NC(=O)Cc1c[nH]c2ccccc12 | i | ? | i | i | ? | ?
O=C(O)Cc1ccc(NC2(c3ccccc3)C(=O)c3ccccc3C2=O)cc1 | i | nt | nt | i | nt | i
CCc1ccc(-n2c(=O)c3c4c(sc3n(Cc3ccccc3C#N)c2=O)CCCC4)cc1 | i | nt | nt | i | nt | i
C/C(O)=C(\N=Nc1cc(C)ccc1O)C(N)=O | i | i | i | 10µM | nt | ?
N#Cc1c(-c2ccc(F)cc2)cc(-c2cccnc2)nc1N | i | i | ? | i | -89 | i
CCc1cccc(NC(=O)CSc2ncc3c(n2)-c2ccccc2N(Cc2ccccc2C)S3(=O)=O)c1 | ? | nt | nt | i | nt | ?
COc1ccccc1N=Cc1c(C)[nH]n(-c2ccc(C)cc2C)c1=O | i[2.34 µM] | i | ? | i | nt | i[2.34 µM]
O=C(Nc1cccc(NC(=O)c2cccs2)c1)c1cccnc1 | i | i | i | i | nt | i
CC(C)NC(=O)c1cnc2sc(N3CCCCCC3)nn2c1=O | i | nt | nt | i | nt | i
CCOc1ccc2nc(NC(=O)c3nc(SCc4ccccc4C)ncc3Cl)sc2c1 | i | nt | nt | i | nt | i
CCOC(=O)c1cnn2c(N)c(C#N)nnc12 | i | i | ? | i | -116.6 | i
C(=N\Nc1nc2ccccc2[nH]1)/c1ccc2c(c1)OCCO2 | i | i | i | 3.98µM | nt | ?
COCCN(C(=O)CNC(=O)c1ccco1)C(C(=O)NC1CCCC1)c1cccs1 (centres undefined) | i | i | i | i | -100.0 | i
CN(C)c1ccc(/C=N/NC(=O)CCc2c[nH]c3ccccc23)cc1 | i | i | ? | 8.9µM | nt | ?
Clc1cccc(C2=NC(c3cccs3)=Nc3ccc(Br)cc3N2)c1 | i | nt | nt | ? | nt | ?
COc1cc(C2c3c(-c4c(C)cc(C)cc4O)n[nH]c3C(=O)N2CCO)cc(OC)c1OC (centres undefined) | i | nt | nt | i | nt | i
Cc1cccc(-n2ncc3c(Nc4ccc(Oc5ccc(Cl)cc5)cc4)ncnc32)c1 | 13µM | nt | nt | i | nt | 4µM[quencher]
C[C@@H](C(=O)N[C@H](C(=O)O)c1ccccc1)n1nnc2ccccc2c1=O | i | i | i | i | -112.4 | i
CCc1nn2c(=O)cc(COc3ccc(/C=C4\C(=N)N5N=C(C)SC5=NC4=O)cc3)nc2s1 | i | i | ? | 13µM | nt | i
O=C(OCCN1CCOCC1)c1ccc(OCCN2CCOCC2)cc1 | i | i | i | i | -84.6 | i
COc1cc(/C=C2/SC(=S)N(C)C2=O)ccc1OC(=O)c1ccco1 | i | i | i | ? | i | i
CC1(C)CC(=O)C2=C(C1)c1c(ccc3ccccc13)NC2c1cc([N+](=O)[O-])cc([N+](=O)[O-])c1O (centres undefined) | ? | i | i | 11µM | nt | ?
O=C(Nc1cc(Cl)cc(Cl)c1)c1ccc(F)c(S(=O)(=O)N2CCCC2)c1 | 14.1µM | nt | nt | i | nt | ?
